Results reported in PubChem BioAssay AID463082 (The Scripps Research Institute Molecular Screening Center, 2010).
In all, about 330,000 compounds went through this assay and about 4,900 (1.5%) were called active. The list comes from a sample in which actives are over-represented; it also holds similar structures and randomly drawn compounds. Unmarked numbers belong to inactive results.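 How the source made its calls: active means inhibition above the mean inhibition across the screen plus 3 SD (cut at about 25% in these data); inactive means the rest.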

target: Platelet-activating factor acetylhydrolase (Homo sapiens) (UniProt Q13093); test: pPAFAH enzyme inhibitors, primary screen, biochemical, fluorescence polarization, human (AID 463082); settings: recombinant pPAFAH, FP-rhodamine probe fluorescence polarization; at 3.39 µM; active compounds read high;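 further: inhibitors block binding of the rhodamine activity-based probe so polarization drops; 0% = enzyme with DMSO and 100% = wells lacking pPAFAH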
Sequence (Q13093 whole entry, looked up): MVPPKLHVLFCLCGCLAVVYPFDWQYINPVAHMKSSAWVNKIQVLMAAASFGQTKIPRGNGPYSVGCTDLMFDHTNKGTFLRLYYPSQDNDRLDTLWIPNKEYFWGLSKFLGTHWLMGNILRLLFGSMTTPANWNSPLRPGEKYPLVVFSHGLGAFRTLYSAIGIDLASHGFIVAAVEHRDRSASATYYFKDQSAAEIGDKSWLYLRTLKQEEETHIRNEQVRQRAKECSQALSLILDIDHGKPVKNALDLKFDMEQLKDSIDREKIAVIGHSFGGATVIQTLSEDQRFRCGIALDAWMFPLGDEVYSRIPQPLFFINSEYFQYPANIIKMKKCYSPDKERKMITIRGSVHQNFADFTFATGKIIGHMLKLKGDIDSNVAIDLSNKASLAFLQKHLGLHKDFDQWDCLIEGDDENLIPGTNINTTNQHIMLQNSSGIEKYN

| SMILES | inhibition |
| --- | --- |
| CNC(=S)NNC(=O)c1oc2nc(-c3ccccc3)cc(-c3ccco3)c2c1N | 11% |
| O=C(Cn1cc(C(F)(F)F)ccc1=O)Nc1ccc2c(c1)OCCO2 | 0.39% |
| Nc1c(C(=O)NCc2ccccc2)sc2nc3c(cc12)C(=O)CCC3 | 9% |
| CCn1cc(C(=O)NCCC(=O)NCCO)c(=O)c2cc3c(cc21)OCO3 | 4.78% |
| O=C(Cn1ncc2c3ccccc3n(Cc3ccccc3)c2c1=O)NCc1ccccn1 | -0.14% |
| COc1cccc(N2CC(NS(=O)(=O)c3ccc(Cl)cc3)CC2=O)c1 (centres undefined) | 9.38% |
| N#Cc1c(N2CCCCC2)nc(N)c2c(N)nc(SCC(=O)O)cc12 | 27.8% (active) |
| CC1(c2ccc3ccccc3c2)NC(=O)N(CC(N)=O)C1=O (centres undefined) | 1.23% |
| COc1ccc(C(CNC(=O)c2cccc(NS(=O)(=O)c3ccc(C)c(F)c3)c2)N2CCCC2)cc1 (centres undefined) | 5.75% |
| CSc1ccc(/C=C/C(=O)NC23CC4CC(CC(C4)C2)C3)cc1 | -0.12% |
| Cc1ccccc1Cn1nc(C)c(NC(=O)C(F)(F)F)c1C | -5.3% |
| COc1ccccc1C(CNC(=O)c1cccc(NS(=O)(=O)c2ccc(Br)cc2)c1)N(C)C (centres undefined) | 4.01% |
| O=C(O)C(c1ccccc1)N1C(=O)/C(=C\c2ccc(-c3cccc(Cl)c3)o2)SC1=S (centres undefined) | 70.4% (active) |
| COc1ccc(N(CC(=O)Nc2cc(OC)cc(OC)c2)S(=O)(=O)c2c(C)n[nH]c2C)cc1 | 1.91% |
| CCc1nc2sc(C(=O)O)c(N)c2c2c1CCCC2 | 1.17% |
| COc1ccccc1C(CNC(=O)c1cccc(S(=O)(=O)Nc2ccc(F)cc2)c1)N(C)C (centres undefined) | 28.3% (active) |
| COc1ccc(N2CC(C(=O)NCCN3C(=O)S/C(=C\c4cccnc4)C3=O)CC2=O)c(OC)c1 (centres undefined) | 65.4% (active) |
| NS(=O)(=O)c1cccc(NC(=O)CSc2nc3ccccc3n2-c2ccccc2)c1 | 33.2% (active) |
| C=CCN(Cc1nc(-c2cc(OC)c3c(c2)OCO3)oc1C)C1CCS(=O)(=O)C1 (centres undefined) | 30.4% (active) |
| O=C(COc1coc(CN2CCN(c3ccccc3)CC2)cc1=O)N1CCc2ccccc21 | -5.69% |
| CCC(=O)c1ccc(OCC(=O)Nc2ccc(N3CCCCC3)cc2)cc1 | 3.34% |
| CC(C)C[C@H](NC(=O)N1CCn2c1nc1ccccc12)C(=O)NC1CC1 | 1.86% |

| SMILES | inhibition |
| --- | --- |
| COc1ccc(OCC(=O)OCCN(C)C)cc1 | 0.82% |
| CCN(c1ccccc1)S(=O)(=O)c1cccc(C(=O)NCc2ccccc2CN2CCOCC2)c1 | 3.38% |
| Cc1ccc(N2NC(=O)/C(=C/C=C/c3ccco3)C2=O)cc1C | 21.3% |
| Cc1ccc(C(=O)NCC(=O)OCC(=O)NC2CCCCCCC2)cc1 | 9.66% |
| CCCCOc1ccc(C(=O)NCC(=O)OCC(=O)N2CCN(S(=O)(=O)c3ccc(C)cc3C)CC2)cc1 | 28% (active) |
| Cc1ccsc1C(=O)NNC(=O)COc1ccc(Br)cc1 | 5.73% |
| O=C(COC(=O)CC1CC2CCC1C2)NC(=O)NC1CCCC1 (centres undefined) | 2.89% |
| O=C(Nc1ccc(F)cc1)N1CCN(c2ccc(F)cc2)CC1 | -4.2% |
| O=C(COC(=O)c1ccccc1F)Nc1cc(S(=O)(=O)N2CCOCC2)ccc1N1CCCC1 | 5.42% |
| CCOC(=O)C1CCN(Cc2coc3ccc(Cl)cc3c2=O)CC1 | -3.13% |
| COc1ccc(C(=O)/C=C/c2cccnc2)c(OC)c1 | -1.82% |
| O=C(Nc1ccc(Br)cc1)c1cc(S(=O)(=O)Nc2ccccn2)ccc1Cl | 4.67% |
| OCCCC1CCCCN1Cc1nc(Cc2ccccc2Cl)no1 (centres undefined) | -2.08% |
| COc1cc(CCC(=O)Nc2ccncc2Cl)cc(OC)c1OC | 3.7% |
| CN(CC(=O)Nc1c(Cl)cccc1Cl)C(=O)CC1OC(=O)c2ccccc21 (centres undefined) | 1.34% |
| Cc1ccc(NC(=O)CN2CCCCC2)c2c1CC(C)(C)O2 | 1.85% |
| CN(C)/C=N/c1cc(=O)n(C)c(=O)n1CC1CC1 | -0.49% |
| Cc1cc(C)n(C(=O)c2ccc(C)c(S(=O)(=O)N3CCOCC3)c2)n1 | 2.24% |
| NC(=O)c1ccsc1NC(=O)c1ccco1 | 3.89% |
| CCCCCCSc1ccc([C@@H]2[C@@H]3C(=O)N(CC)C(=O)[C@@H]3[C@]3(C(=O)OC)CCCCN23)cc1OC | 26.9% (active) |
| CC(=O)N1CCN(C(=O)C2(NC(=O)Nc3ccc(C)cc3)CCCCC2)CC1 | -3.87% |
| COc1cc(OC)cc(C(=O)NNC(=O)Cc2cccs2)c1 | 19.8% |
